Screening results deposited in PubChem BioAssay by several laboratories.
Shown are actives, neighbours in structure and some others; about 32% of the full set was active somewhere.
PostGolgi ctrl – growth inhibition of yeast control strain, primary screen, counter-screen for post-Golgi transport modulator project. efflux-deficient yeast background strain, growth absorbance A615, 16 h. inhibition, % at 10 µM. actives 5% (n = 98,000). AID 738, 2007
CYP2C19 inh – blockers of cytochrome P450 2C19 activity – biochemical, luminescence, ADME assay, primary screen; P33261; CYP2C19 Supersomes, luciferin-H EGE luminescence, 30 min; inhibition, % at 5 µM; actives 21% (n = 96,000); AID 778, 2007;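 active means CYP2C19 inhibition above a set limit at 5 µM in the primary screen, cut at about 50% in these data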
Target sequence (P33261 whole entry, looked up): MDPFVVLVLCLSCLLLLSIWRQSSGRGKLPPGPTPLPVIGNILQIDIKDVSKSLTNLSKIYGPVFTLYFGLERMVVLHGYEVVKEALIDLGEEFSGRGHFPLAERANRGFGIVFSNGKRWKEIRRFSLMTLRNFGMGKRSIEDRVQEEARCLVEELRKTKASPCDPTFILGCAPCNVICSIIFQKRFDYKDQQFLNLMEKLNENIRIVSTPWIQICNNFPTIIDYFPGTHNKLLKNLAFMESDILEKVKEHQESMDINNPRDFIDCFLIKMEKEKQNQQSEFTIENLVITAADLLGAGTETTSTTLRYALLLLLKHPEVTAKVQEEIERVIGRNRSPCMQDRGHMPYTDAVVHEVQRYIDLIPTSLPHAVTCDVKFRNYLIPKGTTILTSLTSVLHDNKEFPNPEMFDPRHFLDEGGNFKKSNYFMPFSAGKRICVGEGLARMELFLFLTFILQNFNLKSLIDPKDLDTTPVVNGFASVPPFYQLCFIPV
PostGolgi yeast – phenotypic screen on post-Golgi transport, primary screen | post-Golgi transport phenotypic cell assay | inhibition, % at 10 µM | actives 0.9% (n = 98,000) | AID 739, 2007;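 further: yeast cells grown in 1536-well plates; yeast grown about 18 h at 30C before absorbance read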
CYP2C9 inh – blockers of cytochrome P450 2C9 activity – biochemical, luminescence, ADME assay, primary screen | P11712 | CYP2C9 Supersomes, luciferin-H conversion | inhibition, % at 5 µM | actives 20% (n = 96,000) | AID 777, 2007;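 active means blocking of liver enzyme CYP2C9 beyond about 50% at 5 µM, limit read from the data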
CYP2C19 activ – human CYP2C19 activators, primary screen, biochemical, luminescence | Cytochrome P450 2C19 (Homo sapiens), P33261 | recombinant CYP2C19, luciferin-H EGE luminescence; hits give high values; 0 = fully inhibited enzyme, 1 = untreated enzyme | activation factor at 5 µM | 96,000 tested, under 10 active | AID 1025, 2008;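 active means activation factor of at least 2 at 5 µM in the primary screen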
CYP2C9 act – human CYP2C9 activators, primary screen, biochemical, luminescence; Cytochrome P450 2C9 (Homo sapiens), P11712; recombinant CYP2C9, luciferin-H conversion; hits give high values; factor 1 = untreated enzyme, 0 = blocked; activation factor at 5 µM; actives 1.4% (n = 96,000);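 active means activation factor of 2 or more for CYP2C9 at a 5 µM dose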
Numbers stand for hits. Unless noted, no stated cut-off is given here; in the data, active means inhibition above about 30%; inactive means the rest.

How did O=C(c1c(Cl)nc2sccn12)N1CCN(c2cccc(Cl)c2)CC1 do in these assays?
PostGolgi ctrl: inactive; CYP2C19 inh: 83; PostGolgi yeast: inactive; CYP2C9 inh: 69; CYP2C19 activ: inactive; CYP2C9 act: inactive

How did c1ccc(-c2nnc3sc(-c4cc5ccccc5o4)nn23)cc1 do in these assays?
PostGolgi ctrl: inactive; CYP2C19 inh: inactive; PostGolgi yeast: inactive; CYP2C9 inh: inactive; CYP2C19 activ: inactive; CYP2C9 act: inactive

How did O=C(/C=C/c1ccccc1)Nn1cnnc1 do in these assays?
PostGolgi ctrl: inactive; CYP2C19 inh: 53; PostGolgi yeast: inactive; CYP2C9 inh: 54; CYP2C19 activ: inactive; CYP2C9 act: inactive

Results for Cc1[nH]n(-c2ccccc2)c(=O)c1N=Nc1nccs1 ?
PostGolgi ctrl: inactive; CYP2C19 inh: inactive; PostGolgi yeast: inactive; CYP2C9 inh: 58; CYP2C19 activ: inactive; CYP2C9 act: inactive

What do the screens show for `CCOC(=O)CC(NC(=O)c1ccc(C)cc1)c1ccc(C)cc1` (configuration not stated)?
PostGolgi ctrl: inactive; CYP2C19 inh: inactive; PostGolgi yeast: inactive; CYP2C9 inh: inactive; CYP2C19 activ: inactive; CYP2C9 act: inactive

How did CS(=O)(=O)N(CC(=O)N1CCC(C(N)=O)CC1)c1ccc(Oc2ccccc2)cc1 do in these assays?
PostGolgi ctrl: inactive; CYP2C19 inh: inactive; PostGolgi yeast: inactive; CYP2C9 inh: inactive; CYP2C19 activ: inactive; CYP2C9 act: inactive

What do the screens show for `CC(C)Sc1nc(N2CCOCC2)c2c(c1C#N)CC(C)(C)SC2`?
PostGolgi ctrl: inactive; CYP2C19 inh: 69.7; PostGolgi yeast: inactive; CYP2C9 inh: 95.0; CYP2C19 activ: inactive; CYP2C9 act: inactive

Results for CC1CCCN(C/C(O)=C(\C#N)c2nc3ccccc3[nH]2)C1 (configuration not stated) ?
PostGolgi ctrl: inactive; CYP2C19 inh: inactive; PostGolgi yeast: inactive; CYP2C9 inh: inactive; CYP2C19 activ: inactive; CYP2C9 act: inactive

What do the screens show for `O=C(Nc1ccc(S(=O)(=O)N2CCCCC2)cc1)c1ccncc1`?
PostGolgi ctrl: inactive; CYP2C19 inh: 99; PostGolgi yeast: inactive; CYP2C9 inh: 98; CYP2C19 activ: inactive; CYP2C9 act: inactive

How did O=C(NCCc1ccccc1Cl)C1CCN(S(=O)(=O)c2cccs2)CC1 do in these assays?
PostGolgi ctrl: inactive; CYP2C19 inh: inactive; PostGolgi yeast: inactive; CYP2C9 inh: inactive; CYP2C19 activ: inactive; CYP2C9 act: inactive

How did CCCCN1CCc2c([nH]c3c(C)cccc23)C1=O do in these assays?
CYP2C19 inh: inactive; CYP2C9 inh: inactive; CYP2C19 activ: inactive; CYP2C9 act: inactive

How did CC1CCCN(C2=NC(=O)/C(=C/c3cn(-c4ccccc4)nc3-c3cccc(S(=O)(=O)N(C)C)c3)S2)C1 (configuration not stated) do in these assays?
PostGolgi ctrl: inactive; CYP2C19 inh: inactive; PostGolgi yeast: inactive; CYP2C9 inh: 65; CYP2C19 activ: inactive; CYP2C9 act: inactive

Results for CCOC(=O)c1ccc(Cl)c(NC(=O)c2ccc(-c3ccccc3)cc2)c1 ?
PostGolgi ctrl: inactive; CYP2C19 inh: inactive; PostGolgi yeast: inactive; CYP2C9 inh: inactive; CYP2C19 activ: inactive; CYP2C9 act: inactive

How did COc1ccccc1NC(=S)NNC(=O)c1nn(C)cc1Cl do in these assays?
PostGolgi ctrl: inactive; CYP2C19 inh: 57; PostGolgi yeast: inactive; CYP2C9 inh: inactive; CYP2C19 activ: inactive; CYP2C9 act: inactive

How did C=CCn1c(CCC(=O)O)ccc1-c1ccccc1 do in these assays?
PostGolgi ctrl: inactive; CYP2C19 inh: inactive; PostGolgi yeast: inactive; CYP2C9 inh: 69.8; CYP2C19 activ: inactive; CYP2C9 act: inactive

Results for Cc1csc(NC(=O)CSc2nnc(-c3ccccc3)o2)n1 ?
PostGolgi ctrl: inactive; CYP2C19 inh: inactive; PostGolgi yeast: inactive; CYP2C9 inh: inactive; CYP2C19 activ: inactive; CYP2C9 act: inactive

How did Cn1c2ccccc2c2c(C(=O)N3CCN(C(=O)c4ccco4)CC3)cn(C3CCCCC3)c(=O)c21 do in these assays?
PostGolgi ctrl: inactive; CYP2C19 inh: inactive; PostGolgi yeast: inactive; CYP2C9 inh: 74; CYP2C19 activ: inactive; CYP2C9 act: inactive

How did O=C(Nc1ccc(Cc2ccc(NC(=O)C3CC3)c(O)c2)cc1O)C1CC1 do in these assays?
PostGolgi ctrl: inactive; CYP2C19 inh: inactive; PostGolgi yeast: inactive; CYP2C9 inh: 70; CYP2C19 activ: inactive; CYP2C9 act: inactive

Results for CCC(C)NC(=O)Cn1cc2c(n1)CCC(C)C2 (configuration not stated) ?
PostGolgi ctrl: inactive; CYP2C19 inh: inactive; PostGolgi yeast: inactive; CYP2C9 inh: inactive; CYP2C19 activ: inactive; CYP2C9 act: inactive

What do the screens show for `O=C(Oc1cccc2ccccc12)c1ccco1`?
PostGolgi ctrl: inactive; CYP2C19 inh: inactive; PostGolgi yeast: inactive; CYP2C9 inh: inactive; CYP2C19 activ: inactive; CYP2C9 act: inactive

What do the screens show for `COC(=O)c1ccc(NS(=O)(=O)c2ccc(OC)cc2)cc1`?
PostGolgi ctrl: inactive; CYP2C19 inh: inactive; PostGolgi yeast: inactive; CYP2C9 inh: 89.1; CYP2C19 activ: inactive; CYP2C9 act: inactive

Results for O=C1C2C3C=CC(C3)C2C(=O)N1c1ccc(Cc2ccncc2)cc1 (configuration not stated) ?
PostGolgi ctrl: inactive; CYP2C19 inh: 71; PostGolgi yeast: inactive; CYP2C9 inh: 80; CYP2C19 activ: inactive; CYP2C9 act: inactive

What do the screens show for `COc1cc2c(cc1OC)CN(C(=O)CCCOc1ccc(Cl)cc1Cl)CC2`?
PostGolgi ctrl: 38.4; CYP2C19 inh: inactive; PostGolgi yeast: inactive; CYP2C9 inh: 56.6; CYP2C19 activ: inactive; CYP2C9 act: inactive

How did Cn1c(=O)c2c(nc(N3CCN(Cc4ccccc4)CC3)n2CCCc2ccccc2)n(C)c1=O do in these assays?
PostGolgi ctrl: inactive; CYP2C19 inh: 68.1; PostGolgi yeast: inactive; CYP2C9 inh: inactive; CYP2C19 activ: inactive; CYP2C9 act: inactive

Results for Cc1cc(C)c2nc(Cl)c(CN(Cc3ccco3)C(=O)Nc3ccccc3C)cc2c1 ?
PostGolgi ctrl: 34.5; CYP2C19 inh: inactive; PostGolgi yeast: inactive; CYP2C9 inh: 75.4; CYP2C19 activ: inactive; CYP2C9 act: inactive

How did Cc1oc(-c2ccccc2)cc1C(=O)Nc1ccc(N(C)C)cc1 do in these assays?
PostGolgi ctrl: inactive; CYP2C19 inh: inactive; PostGolgi yeast: inactive; CYP2C9 inh: inactive; CYP2C19 activ: inactive; CYP2C9 act: inactive

How did COc1ccc([N+](=O)[O-])cc1NC(=S)NC(NC(=O)C(c1ccccc1)c1ccccc1)C(Cl)(Cl)Cl (configuration not stated) do in these assays?
PostGolgi ctrl: inactive; CYP2C19 inh: inactive; PostGolgi yeast: inactive; CYP2C9 inh: 68.9; CYP2C19 activ: inactive; CYP2C9 act: inactive

How did COc1cccc(CNC(=O)C2CCCN(S(=O)(=O)c3c(C)[nH]c(=O)[nH]c3=O)C2)c1 (configuration not stated) do in these assays?
PostGolgi ctrl: inactive; CYP2C19 inh: inactive; PostGolgi yeast: inactive; CYP2C9 inh: inactive; CYP2C19 activ: inactive; CYP2C9 act: inactive

How did O=C(NO)c1ccc(C(=O)N(C2CCCCC2)C2CCCCC2)cc1 do in these assays?
PostGolgi ctrl: 96; CYP2C19 inh: inactive; PostGolgi yeast: 102; CYP2C9 inh: inactive; CYP2C19 activ: inactive; CYP2C9 act: inactive

What do the screens show for `CCN(CC)S(=O)(=O)c1cccc(C(=O)N[C@H](C(=O)OCC(=O)Nc2ccccc2)C(C)C)c1`?
PostGolgi ctrl: inactive; CYP2C19 inh: 93.1; PostGolgi yeast: inactive; CYP2C9 inh: 98.8; CYP2C19 activ: inactive; CYP2C9 act: inactive
